Results on 1 compound are retold here after ChEMBL document CHEMBL2218924, “A broad activity screen in support of a chemogenomic map for kinase signalling research and drug discovery” (Biochem J, 2013).

The target in test [1] is Tyrosine-protein kinase SYK (Homo sapiens) (UniProt P43405). The following applies: at 10 µM.
The target of test [2] is T1, Mitogen-activated protein kinase kinase kinase 7 (Homo sapiens) (UniProt O43318).
T1 sequence (whole entry): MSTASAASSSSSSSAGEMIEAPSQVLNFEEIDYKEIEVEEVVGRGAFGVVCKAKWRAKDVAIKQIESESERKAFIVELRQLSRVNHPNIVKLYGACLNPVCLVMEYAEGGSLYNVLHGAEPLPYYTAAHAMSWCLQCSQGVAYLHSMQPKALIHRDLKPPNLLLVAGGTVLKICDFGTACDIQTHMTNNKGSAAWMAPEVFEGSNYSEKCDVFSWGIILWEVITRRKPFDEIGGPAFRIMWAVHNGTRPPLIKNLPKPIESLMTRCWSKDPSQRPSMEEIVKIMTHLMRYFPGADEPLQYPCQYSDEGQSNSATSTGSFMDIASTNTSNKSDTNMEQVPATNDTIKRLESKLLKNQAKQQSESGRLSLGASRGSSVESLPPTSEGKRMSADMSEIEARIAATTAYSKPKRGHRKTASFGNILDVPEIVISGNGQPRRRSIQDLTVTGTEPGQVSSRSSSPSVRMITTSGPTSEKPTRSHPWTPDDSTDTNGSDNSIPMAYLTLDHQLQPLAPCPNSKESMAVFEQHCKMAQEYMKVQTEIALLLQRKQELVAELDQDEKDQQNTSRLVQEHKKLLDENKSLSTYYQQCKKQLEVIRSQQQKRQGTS
The conditions noted are these: at 1 µM.

The target in test [3] is T1, Mitogen-activated protein kinase kinase kinase 7 (Homo sapiens). The following applies: at 10 µM.
Test [4] concerns the target T2, Serine/threonine-protein kinase TAO1 (Homo sapiens) (UniProt Q7L7X3).
T2 sequence (whole entry): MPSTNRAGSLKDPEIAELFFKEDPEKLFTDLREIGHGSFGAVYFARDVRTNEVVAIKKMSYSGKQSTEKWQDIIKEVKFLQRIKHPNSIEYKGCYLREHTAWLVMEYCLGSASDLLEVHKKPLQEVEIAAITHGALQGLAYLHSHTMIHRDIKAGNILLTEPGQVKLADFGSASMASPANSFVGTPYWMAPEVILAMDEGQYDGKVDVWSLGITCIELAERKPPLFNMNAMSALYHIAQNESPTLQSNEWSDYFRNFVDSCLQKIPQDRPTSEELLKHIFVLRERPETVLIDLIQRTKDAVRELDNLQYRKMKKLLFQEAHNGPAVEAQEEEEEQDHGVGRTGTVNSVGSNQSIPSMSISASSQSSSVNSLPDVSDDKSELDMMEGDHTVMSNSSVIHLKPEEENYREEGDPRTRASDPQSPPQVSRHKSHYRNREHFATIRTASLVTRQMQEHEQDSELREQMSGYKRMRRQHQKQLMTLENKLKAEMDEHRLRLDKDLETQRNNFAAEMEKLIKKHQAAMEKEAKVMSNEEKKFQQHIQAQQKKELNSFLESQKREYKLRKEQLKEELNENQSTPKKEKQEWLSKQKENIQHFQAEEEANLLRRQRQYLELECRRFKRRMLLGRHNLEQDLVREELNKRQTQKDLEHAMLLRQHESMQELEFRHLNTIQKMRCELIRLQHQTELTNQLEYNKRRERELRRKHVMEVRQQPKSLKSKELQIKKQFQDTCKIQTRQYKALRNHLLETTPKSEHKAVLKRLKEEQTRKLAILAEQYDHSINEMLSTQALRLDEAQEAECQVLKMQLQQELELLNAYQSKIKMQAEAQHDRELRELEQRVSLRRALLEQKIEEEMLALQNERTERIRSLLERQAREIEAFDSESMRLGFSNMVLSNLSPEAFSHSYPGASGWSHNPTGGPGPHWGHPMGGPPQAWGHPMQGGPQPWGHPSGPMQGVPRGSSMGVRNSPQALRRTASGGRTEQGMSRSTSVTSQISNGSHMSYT
The following applies: at 1 µM.

The target in test [5] is T2, Serine/threonine-protein kinase TAO1 (Homo sapiens). The following applies: at 10 µM.
In test [6] the target is T3, Serine/threonine-protein kinase TAO2 (Homo sapiens) (UniProt Q9UL54).
T3 sequence (whole entry): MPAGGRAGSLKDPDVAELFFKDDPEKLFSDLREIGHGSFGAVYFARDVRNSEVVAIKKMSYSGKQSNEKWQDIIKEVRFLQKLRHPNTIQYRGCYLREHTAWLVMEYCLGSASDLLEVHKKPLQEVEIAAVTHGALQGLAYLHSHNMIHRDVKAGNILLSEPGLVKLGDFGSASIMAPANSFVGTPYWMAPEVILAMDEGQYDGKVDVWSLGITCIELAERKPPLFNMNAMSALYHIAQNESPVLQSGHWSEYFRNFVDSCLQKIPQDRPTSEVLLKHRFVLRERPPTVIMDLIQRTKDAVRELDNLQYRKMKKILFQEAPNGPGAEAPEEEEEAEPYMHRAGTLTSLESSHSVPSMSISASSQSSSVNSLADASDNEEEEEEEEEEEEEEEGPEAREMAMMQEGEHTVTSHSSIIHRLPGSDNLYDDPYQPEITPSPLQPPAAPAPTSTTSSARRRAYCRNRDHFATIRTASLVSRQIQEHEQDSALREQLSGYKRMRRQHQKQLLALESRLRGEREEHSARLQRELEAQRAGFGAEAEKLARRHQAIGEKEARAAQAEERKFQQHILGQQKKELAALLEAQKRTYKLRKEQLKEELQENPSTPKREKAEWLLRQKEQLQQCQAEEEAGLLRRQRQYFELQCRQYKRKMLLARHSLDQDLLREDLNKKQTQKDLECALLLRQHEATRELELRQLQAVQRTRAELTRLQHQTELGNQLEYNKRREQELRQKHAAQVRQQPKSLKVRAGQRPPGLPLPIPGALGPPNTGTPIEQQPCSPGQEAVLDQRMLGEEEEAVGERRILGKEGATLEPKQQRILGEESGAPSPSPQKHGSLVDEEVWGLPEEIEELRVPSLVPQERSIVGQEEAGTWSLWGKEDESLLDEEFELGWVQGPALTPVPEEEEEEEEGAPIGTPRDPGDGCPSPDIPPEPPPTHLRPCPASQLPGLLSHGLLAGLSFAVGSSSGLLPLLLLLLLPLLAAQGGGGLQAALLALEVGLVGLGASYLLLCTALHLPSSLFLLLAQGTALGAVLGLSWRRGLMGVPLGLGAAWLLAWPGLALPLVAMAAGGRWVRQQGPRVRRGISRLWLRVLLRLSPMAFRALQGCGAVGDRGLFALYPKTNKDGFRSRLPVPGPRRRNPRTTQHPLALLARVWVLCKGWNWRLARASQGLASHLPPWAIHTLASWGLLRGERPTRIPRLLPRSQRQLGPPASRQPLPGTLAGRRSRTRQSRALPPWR
The conditions noted are these: at 1 µM.

Test [7] concerns the target T3, Serine/threonine-protein kinase TAO2 (Homo sapiens). The following applies: at 10 µM.
In test [8] the target is T4, Serine/threonine-protein kinase TAO3 (Homo sapiens) (UniProt Q9H2K8).
T4 sequence (whole entry): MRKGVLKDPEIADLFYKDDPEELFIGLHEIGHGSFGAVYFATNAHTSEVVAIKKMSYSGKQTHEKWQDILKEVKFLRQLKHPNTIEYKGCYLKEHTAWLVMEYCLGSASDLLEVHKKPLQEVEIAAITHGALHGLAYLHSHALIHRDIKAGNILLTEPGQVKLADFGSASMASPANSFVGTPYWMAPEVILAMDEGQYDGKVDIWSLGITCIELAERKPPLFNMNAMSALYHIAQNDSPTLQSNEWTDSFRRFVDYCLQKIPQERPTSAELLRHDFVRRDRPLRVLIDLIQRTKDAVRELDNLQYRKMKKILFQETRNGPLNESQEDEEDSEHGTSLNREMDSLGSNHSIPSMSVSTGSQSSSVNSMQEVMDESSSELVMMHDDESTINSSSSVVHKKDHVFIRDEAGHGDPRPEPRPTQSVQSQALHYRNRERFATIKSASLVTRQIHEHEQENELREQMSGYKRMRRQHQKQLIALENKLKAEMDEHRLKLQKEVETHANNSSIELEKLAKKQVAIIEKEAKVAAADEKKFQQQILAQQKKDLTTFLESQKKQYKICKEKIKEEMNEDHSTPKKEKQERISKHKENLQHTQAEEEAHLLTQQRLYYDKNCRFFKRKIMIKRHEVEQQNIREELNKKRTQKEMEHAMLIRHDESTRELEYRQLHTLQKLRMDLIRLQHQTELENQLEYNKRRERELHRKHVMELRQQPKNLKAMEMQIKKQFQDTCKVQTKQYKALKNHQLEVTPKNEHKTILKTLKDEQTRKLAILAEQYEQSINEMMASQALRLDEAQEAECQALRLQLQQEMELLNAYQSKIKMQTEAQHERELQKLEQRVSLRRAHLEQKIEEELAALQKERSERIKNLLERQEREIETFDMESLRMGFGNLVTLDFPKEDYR
The conditions noted are these: at 1 µM.

The target in test [9] is T4, Serine/threonine-protein kinase TAO3 (Homo sapiens). The following applies: at 10 µM.
Test [10] addresses T5, Serine/threonine-protein kinase TBK1 (Homo sapiens) (UniProt Q9UHD2).
T5 sequence (whole entry): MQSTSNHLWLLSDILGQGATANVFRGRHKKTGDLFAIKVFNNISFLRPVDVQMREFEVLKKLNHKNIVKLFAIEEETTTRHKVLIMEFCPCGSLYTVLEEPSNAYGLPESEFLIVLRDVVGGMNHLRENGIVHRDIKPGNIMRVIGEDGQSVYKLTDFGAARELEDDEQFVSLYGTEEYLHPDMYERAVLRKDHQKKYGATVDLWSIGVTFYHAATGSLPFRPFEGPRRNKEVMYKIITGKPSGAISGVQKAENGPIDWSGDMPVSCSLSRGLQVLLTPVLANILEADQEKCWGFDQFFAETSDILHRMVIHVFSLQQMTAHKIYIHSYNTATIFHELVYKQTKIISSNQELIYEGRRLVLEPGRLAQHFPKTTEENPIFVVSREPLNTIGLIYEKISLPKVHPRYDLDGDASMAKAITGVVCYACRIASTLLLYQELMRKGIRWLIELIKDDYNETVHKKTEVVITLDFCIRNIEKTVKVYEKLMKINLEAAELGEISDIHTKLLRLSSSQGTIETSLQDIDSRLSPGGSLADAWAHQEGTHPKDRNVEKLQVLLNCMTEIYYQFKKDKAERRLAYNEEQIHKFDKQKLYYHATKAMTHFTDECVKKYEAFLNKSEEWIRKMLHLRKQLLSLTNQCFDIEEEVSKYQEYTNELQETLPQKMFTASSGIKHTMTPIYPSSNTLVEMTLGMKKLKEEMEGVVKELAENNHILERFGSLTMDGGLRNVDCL
The conditions noted are these: at 1 µM.

Each structure is given as a SMILES string.

With `CN(C)c1ccc(/C=C2\C(=O)Nc3ccccc32)cc1`, the residual activity in test [1] is 91%; in test [2], 100%; in test [3], 81%; in test [4], 113%; in test [5], 90%; in test [6], 99%. Besides, the residual activity in test [7] amounted to 89%; in [8] it was 100%; in test [9] it was 91%; in [10] it was 81%.
